Experimental findings from ChEMBL document CHEMBL4513216, “Probing the Open Global Health Chemical Diversity Library for Multistage-Active Starting Points for Next-Generation Antimalarials” (ACS Infect Dis, 2020) are described below.

Structures are written as SMILES. Screen size: about 68,000 compounds; about 2,700 (4%) showed an effect of 50% or more. The sample holds strong results, similar compounds and a random draw of the others, so the mix is not that of the screen.

The test system of this experiment is Plasmodium berghei. The experiment can be described thus: Screen against P. berghei liver stage (PbLuc), transformed with Luciferase, at 2uM. In kind it is functional, HepG2. The note with it: tested at 2 uM.
In the case of `O=C(NCCCn1nc2ccccn2c1=O)NC(C1CC1)C1CC1`, the INHIBITION is -35.46%.

With `CN(C)C(CNCc1nc(-c2ccsc2)no1)c1ccco1` (stereo not given), the INHIBITION is listed as 11.18%.

Consider `CCn1c(C)nnc1CN(C)C1CCN(CCn2cccn2)C1` (stereo not given), for which the INHIBITION was -53.72%.

Turning to `Cc1nn(C)c(N(C)C)c1CNCc1cccc(Cn2cncn2)c1`, the INHIBITION is -42.39%.

In the case of `Cc1ccc(CC(=O)N2Cc3nccn3CC(Cn3cccn3)C2)cc1` (stereo not given), the INHIBITION is recorded as -8.05%.

In the case of `O=C(NC1CC1)c1ccc2ccc(N3CCN(CC4CC4)CC3)n2c1`, the INHIBITION was -36.7%.

Turning to `CN(C)[C@@H]1CN(C(=O)COc2cccc(F)c2)C[C@H]1O`, the INHIBITION was found to be -0.83%.

As to `O=C(CCc1nc(Cl)n[nH]1)N1CCC2(CCCN(CC3CCC3)C2=O)C1` (stereo not given), the INHIBITION was 57.34%.

Consider `Cc1cnc2c(S(=O)(=O)NC3CCS(=O)(=O)C3)cccc2c1` (stereo not given), for which the INHIBITION was -15.28%.

Turning to `Cc1nccn1CC1CCN(C(=O)c2ccccc2)CC1`, the INHIBITION was -78.75%.

Regarding `Cc1ccc(C(=O)NC2CCN(C(=O)Nc3ccccn3)CC2)o1`, the INHIBITION stood at 20.11%.

As to `CS(=O)(=O)N[C@@H]1CCO[C@]2(CCN(C(=O)c3cscn3)C2)C1`, the INHIBITION is 23.1%.

On to `CC(C)OC(=O)c1ccc(Cl)c(NC(=O)NCCN2CCOCC2)c1`, for which the INHIBITION is recorded as 50.94%.

On to `CCN1CCOC(CNCc2ccc(OCc3ccccn3)cc2)C1` (stereo not given), for which the INHIBITION worked out at 50.75%.

Regarding `Cn1c2c(ccc1=O)CC(NC(=O)Cc1ccsc1)CC2` (stereo not given), the INHIBITION is on record as 76.24%.

`COc1coc(C(=O)Nc2nc(C)cs2)cc1=O`: the INHIBITION was determined as -1.29%.

As for `CCc1ccc(C2CC(=O)Nc3c2c(=O)[nH]n3C(C)C)cc1` (stereo not given), the INHIBITION is -9.13%.

`COCCCNC(=O)c1cn(C(C)C)cc2c(=O)[nH]nc1-2`: the INHIBITION is listed as 15.34%.

For `CC(CNC(=O)c1ccncc1F)Oc1ccc(F)cc1` (stereo not given), the INHIBITION is 23.79%.

As for `Cc1c(C(C)NC2CSCCSC2)cnn1-c1ccc(F)cc1F` (stereo not given), the INHIBITION was 81.59%.

For the compound `O=C(Nc1nncs1)C1CSCN1C(=O)C1CCCC1` (stereo not given), the INHIBITION came to -67.78%.

For `CS(=O)(=O)N1CC[C@]2(O)CCN(CCCC(=O)c3ccccc3)C[C@@H]2C1`, the INHIBITION was -30.08%.

As for `CC(C)c1ncc2c(n1)CN(CC(=O)Nc1ccncc1)CC2`, the INHIBITION was -36.7%.

With `CNC(=O)N1CCc2cc(C(=O)NCC3CC3)c(NC(C)C)nc2CC1`, the INHIBITION came to 11.9%.

For the compound `CC(=O)NCC(=O)N1Cc2cc(C#N)ccc2C1c1cnco1` (stereo not given), the INHIBITION was -9.91%.

Turning to `C[C@@H]1C[C@H]2CN(C(=O)C3=CCCCC3)C[C@H]2O1`, the INHIBITION was found to be 28.2%.

For `O=C(NCCc1cccc(F)c1)NCC(O)c1cccc(F)c1` (stereo not given), the INHIBITION is -47.97%.

As for `CCCS(=O)(=O)CCSc1cccc(C#N)c1`, the INHIBITION is 32.97%.

Turning to `COCCC1(CO)CCCN(Cc2ccc(C(F)(F)F)nc2)C1` (stereo not given), the INHIBITION worked out at 26.66%.

Take `CCC(CC)C(CNC(=O)Nc1cnn(CCOC)c1)N(C)C` (stereo not given): the INHIBITION turned out to be 66.11%.
